Results on 4 compounds are retold here after PubChem BioAssay.

Calls of active or inactive are those of the source. Unless noted, no rule for the calls is given here.

The subject of experiment [1] is Wnt5a (protein binding on small-molecule microarray). Briefly: Wnt5a binders on small-molecule microarray, primary screen, biophysical, 635/667 nm fluorescence (AID 1142).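 Also: fluorescence read at 667 nm with signal to noise per printed feature.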 Conditions: 635 nm fluorescence, higher = more signal.
A short description of experiment [2]: cell viability in Huh7 cells, primary screen, cytotoxicity control for HCV replication inhibitor project, CellTiter-Glo luminescence, basal, 48 h (AID 1143).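 Also: Huh7 hepatoma cells carrying a hepatitis C replication reporter with no stimulus; test concentration not given here.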 Conditions: Huh7 HCV replicon, higher = more signal, called active from +8 up or from −8 down.
A short description of experiment [3]: P. aeruginosa biofilm formation inhibitors, primary screen, PAO1 strain, BacTiter-Glo luminescence, LB-PBS (AID 1144). The settings on record: 12 h, higher = more signal.
The nature of experiment [4]: CREB reporter modulators without forskolin, primary screen, cell-based, PC12, CRE-LacZ reporter, unstimulated (AID 1145). The settings on record: no forskolin, luminescence, 4.5 h, higher = more signal, called active from +8 up or from −8 down.
Experiment [5] in a line: CREB reporter modulators under forskolin, primary screen, cell-based, PC12, CRE-LacZ reporter, forskolin-stimulated (AID 1146).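 Also: PC12 cells with 6xCRE LacZ reporter stimulated by forskolin 10 µM; beta-galactosidase reporter signal reflecting CREB driven transcription.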 Conditions: luminescence, 4.5 h, higher = more signal, called active from +8 up or from −8 down.
In experiment [6] the target is Streptavidin (Streptomyces avidinii) (UniProt P22629). Briefly: streptavidin binders on small-molecule microarray, primary screen, artefact control for SMM compound annotation, biophysical, 635/667 nm fluorescence (AID 1147).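 Also: signal reflects streptavidin binding to arrayed compounds as a control protein.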 Conditions: streptavidin binding, higher = more signal.
A short description of experiment [7]: small-molecule binders of probe aInhba, primary screen, biochemical, small-molecule microarray, 635/667 nm fluorescence (AID 1148).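 Also: score merges 667nm spot fluorescence with signal-to-noise for antibody binding to printed compounds.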 Conditions: higher = more signal.
Experiment [8] has as its target Torsin-1A (Homo sapiens) (UniProt O14656). In words: torsin A binders from cell lysate, primary screen, small-molecule microarray, wild-type, 635/667 nm (AID 1149). Conditions: COS7 hTOR1A-WT lysate, 635 nm fluorescence, higher = more signal.
The target is the same in experiment [9]. In words: small-molecule binders of mutant TOR1A in lysate, primary screen, cell lysate, small-molecule microarray, COS7 lysate, 635/667 nm fluorescence (AID 1150).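 Also: score pools 667 nm emission and signal to noise measuring lysate protein binding.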 The settings on record: COS7 hTOR1A mutant lysate, 635 nm fluorescence, higher = more signal.
The subject of experiment [10] is Sonic hedgehog protein (Shh). Briefly: small-molecule binders of Shh protein, primary screen, biochemical, small-molecule microarray, 635/667 nm fluorescence (AID 1151).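 Also: Shh protein binding to compounds spotted on small-molecule microarray slides; score combines spot fluorescence intensity with signal-to-noise across triplicate slides.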 The settings on record: small-molecule microarray binding, 635 nm fluorescence; higher = more signal.
Experiment [11] is described as follows: E. coli DRC41 culture turbidity changes, primary screen, E. coli filamentation inducer project, strain DRC41, OD650, 48 h (AID 1152).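 Also: E. coli MC1000 strain DRC41 lacking acrAB efflux pump and sulA.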 Conditions: E. coli DRC41 (acrAB sulA), higher = more signal, called active from +8 up or from −8 down.
Experiment [12] is described as follows: small-molecule binders of probe aLefty1, primary screen, biochemical, small-molecule microarray, 635/667 nm fluorescence (AID 1153).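 Also: score merges spot fluorescence with signal-to-noise ratio from the scanned slide images.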 Conditions: higher = more signal.
The nature of experiment [13]: PSAC antagonists in infected red cells, primary screen, cell-based, P. falciparum Indochina, OD700, 1 h (AID 1154). Conditions: P. falciparum Indochina infected RBC osmotic lysis, higher = more signal, called active from +8 up or from −8 down.
Experiment [14] in a line: PSAC antagonists in infected red cells, primary screen, cell-based, P. falciparum Indochina, OD700, 2 h (AID 1155).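 Also: lysis reports solute entry through the parasite surface anion channel PSAC; channel blockers reduce lysis of infected cells.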 The settings on record: P. falciparum Indochina infected erythrocytes, osmotic lysis OD700; higher = more signal, called active from +8 up or from −8 down.
Experiment [15] can be described thus: osmotic lysis modulators in infected erythrocytes, primary screen, PSAC antagonist project, cell-based, P. falciparum Indochina, OD700, 3 h (AID 1156). The settings on record: higher = more signal, called active from +8 up or from −8 down.
Experiment [16] in a line: PSAC antagonists in infected red cells, primary screen, cell-based, P. falciparum Indochina, OD700, 18 h (AID 1157). The settings on record: P. falciparum Indochina infected erythrocytes, osmotic lysis OD700, 18 h; higher = more signal, called active from +8 up or from −8 down.
Experiment [17] in a line: modulators of S6 phosphorylation in cells, primary screen, cell-based, A549, cytoblot, luminescence, serum-stimulated (AID 1158).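 Also: serum-stimulated A549 lung adenocarcinoma cells; signal is phosphorylated S6 detected by cytoblot immunostaining with HRP secondary.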 Conditions: A549 phospho-S6 cytoblot, 5 h, higher = more signal.
Experiment [18] deals with NADPH oxidase 2 (Homo sapiens) (UniProt P04839). Briefly: NOX2-dependent H2O2 signal modulators, primary screen, NOX inhibitor project, cell-based, HEK293-NOX2, PMA-stimulated, Amplex Red fluorescence (AID 1159). Also: test concentration not given here. Conditions: 45 min, higher = more signal, called active from +8 up or from −8 down.
Experiment [19] concerns the target NADPH oxidase 4 (Homo sapiens) (UniProt Q9NPH5). In words: NOX4-dependent H2O2 signal modulators, primary screen, NOX inhibitor project, cell-based, HEK293-NOX4, tetracycline-induced, Amplex Red fluorescence (AID 1160). Conditions: 45 min, higher = more signal, called active from +8 up or from −8 down.
Experiment [20] concerns the target NADPH oxidase 5 (Homo sapiens) (UniProt Q96PH1). Briefly: NOX5-dependent H2O2 signal modulators, primary screen, NOX inhibitor project, cell-based, HEK293-NOX5, Amplex Red fluorescence (AID 1161). The settings on record: HEK293-NOX5, ionomycin, 45 min, higher = more signal.

Sequence of NADPH oxidase 5 (Homo sapiens) (Q96PH1 whole entry, looked up): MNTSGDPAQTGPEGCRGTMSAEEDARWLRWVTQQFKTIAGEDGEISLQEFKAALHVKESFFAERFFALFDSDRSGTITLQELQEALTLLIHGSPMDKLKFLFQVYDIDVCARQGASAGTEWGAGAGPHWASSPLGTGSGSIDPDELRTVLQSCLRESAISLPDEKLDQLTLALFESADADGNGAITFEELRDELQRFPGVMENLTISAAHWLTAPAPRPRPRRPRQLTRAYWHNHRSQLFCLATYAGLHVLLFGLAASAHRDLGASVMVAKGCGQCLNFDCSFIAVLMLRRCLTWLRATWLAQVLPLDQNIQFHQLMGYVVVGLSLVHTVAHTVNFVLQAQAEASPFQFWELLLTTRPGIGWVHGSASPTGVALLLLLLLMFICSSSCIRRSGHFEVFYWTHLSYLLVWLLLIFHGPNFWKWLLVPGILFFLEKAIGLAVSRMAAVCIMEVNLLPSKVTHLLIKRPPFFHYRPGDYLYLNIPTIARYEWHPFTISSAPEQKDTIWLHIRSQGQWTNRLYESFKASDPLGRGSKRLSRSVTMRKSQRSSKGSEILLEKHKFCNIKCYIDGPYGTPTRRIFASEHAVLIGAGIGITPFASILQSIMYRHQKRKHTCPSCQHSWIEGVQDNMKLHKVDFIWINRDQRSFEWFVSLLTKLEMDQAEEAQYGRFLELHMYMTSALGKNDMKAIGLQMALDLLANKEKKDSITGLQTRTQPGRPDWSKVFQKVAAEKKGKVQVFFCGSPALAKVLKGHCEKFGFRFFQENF
Sequence of NADPH oxidase 4 (Homo sapiens) (Q9NPH5 whole entry, looked up): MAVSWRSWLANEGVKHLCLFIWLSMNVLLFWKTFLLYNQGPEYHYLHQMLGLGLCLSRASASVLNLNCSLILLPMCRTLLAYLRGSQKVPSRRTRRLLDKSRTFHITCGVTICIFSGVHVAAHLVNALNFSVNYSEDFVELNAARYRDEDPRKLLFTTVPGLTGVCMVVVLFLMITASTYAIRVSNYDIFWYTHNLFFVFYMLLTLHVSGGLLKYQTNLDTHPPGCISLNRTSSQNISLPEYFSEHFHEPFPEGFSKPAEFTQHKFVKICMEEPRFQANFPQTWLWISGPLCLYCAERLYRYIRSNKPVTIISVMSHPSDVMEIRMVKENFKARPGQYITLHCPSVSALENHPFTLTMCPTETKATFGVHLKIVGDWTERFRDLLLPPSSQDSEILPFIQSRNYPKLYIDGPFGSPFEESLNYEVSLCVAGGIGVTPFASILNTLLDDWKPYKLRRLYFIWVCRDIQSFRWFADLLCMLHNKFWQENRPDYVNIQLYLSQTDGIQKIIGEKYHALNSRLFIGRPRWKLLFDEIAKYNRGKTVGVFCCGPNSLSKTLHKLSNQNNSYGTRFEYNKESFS
Sequence of NADPH oxidase 2 (Homo sapiens) (P04839 whole entry, looked up): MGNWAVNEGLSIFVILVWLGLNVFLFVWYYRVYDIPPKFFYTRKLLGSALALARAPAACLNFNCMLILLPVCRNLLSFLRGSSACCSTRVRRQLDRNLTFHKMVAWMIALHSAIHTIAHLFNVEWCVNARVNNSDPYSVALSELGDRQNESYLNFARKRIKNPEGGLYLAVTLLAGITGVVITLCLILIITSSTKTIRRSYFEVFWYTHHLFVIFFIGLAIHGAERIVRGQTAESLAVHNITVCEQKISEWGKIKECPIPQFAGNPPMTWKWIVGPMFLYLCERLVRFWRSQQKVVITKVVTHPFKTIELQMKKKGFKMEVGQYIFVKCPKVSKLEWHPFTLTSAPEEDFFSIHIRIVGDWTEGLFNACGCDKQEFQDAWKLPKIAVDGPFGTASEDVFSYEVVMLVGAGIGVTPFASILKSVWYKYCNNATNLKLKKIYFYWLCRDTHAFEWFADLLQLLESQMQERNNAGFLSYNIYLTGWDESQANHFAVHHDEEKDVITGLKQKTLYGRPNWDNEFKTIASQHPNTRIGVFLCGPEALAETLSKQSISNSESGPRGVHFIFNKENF
Sequence of Torsin-1A (Homo sapiens) (O14656 whole entry, looked up): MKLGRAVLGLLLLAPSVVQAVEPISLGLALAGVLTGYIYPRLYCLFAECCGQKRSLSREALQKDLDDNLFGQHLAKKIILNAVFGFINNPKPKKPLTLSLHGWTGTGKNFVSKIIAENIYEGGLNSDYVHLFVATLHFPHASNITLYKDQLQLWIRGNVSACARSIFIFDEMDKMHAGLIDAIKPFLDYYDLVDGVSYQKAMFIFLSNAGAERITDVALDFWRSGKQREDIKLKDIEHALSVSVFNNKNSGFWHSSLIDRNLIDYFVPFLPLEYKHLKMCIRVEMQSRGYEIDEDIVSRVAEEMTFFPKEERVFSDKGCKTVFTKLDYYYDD
Sequence of Streptavidin (Streptomyces avidinii) (P22629 whole entry, looked up): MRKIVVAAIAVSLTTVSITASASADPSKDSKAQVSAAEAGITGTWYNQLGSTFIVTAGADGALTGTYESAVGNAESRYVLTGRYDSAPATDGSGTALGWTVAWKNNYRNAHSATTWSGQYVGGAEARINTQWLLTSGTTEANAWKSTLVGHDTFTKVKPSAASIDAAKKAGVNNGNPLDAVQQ

With `C=C1C(=O)C=C2CN(C(=O)c3ccccc3)[C@@](Cc3ccc(F)cc3)(C(=O)OC)[C@@H]12`, the composite z-score in experiment [1] is 0.272; in experiment [6], 1.87; in [7], 0.49; in [8], 0.172; in experiment [9], 0.73; in experiment [10] it was -0.0536. The compound also had a composite z-score in experiment [12] of 0.676. For the same compound, the z-score in experiment [2] is -5.23 (inactive); in [3], 1.1 (inactive); in experiment [4], -0.375 (inactive); in experiment [5], -2.15 (inactive); in [11] it was -2.05 (inactive); in [13], -0.0775 (inactive). The z-score in experiment [14] is -1.39 (inactive); in [15], -1.69 (inactive); in experiment [16] it was -1.83 (inactive); in experiment [17] it was -1.06; in experiment [18] it was -3.94 (inactive); in experiment [19], -4.76 (inactive). The compound also had a z-score in [20] of -3.73.

As for `COc1ccc([Si](C)(C)[C@H]2[C@H](CC(=O)N3CCC[C@H]3CO)O[C@@]3(C(=O)N(Cc4cccc(N5CCCCC5=O)c4)c4ccccc43)[C@@H]2C)cc1`, the composite z-score in experiment [1] was -0.108; in [6] it was 0.233; in experiment [7], -0.128; in experiment [8], 0.593; in [9], 0.812; in experiment [10] it was 2.01. The same compound displayed a composite z-score in experiment [12] of 0.0799. The z-score is -1.39 (inactive) in [2]; -0.00805 (inactive) in experiment [3]; 2.88 (inactive) in experiment [4]; -0.314 (inactive) in [5]; 0.499 (inactive) in experiment [11]; 4.11 (inactive) in [13]. Further, the z-score in experiment [14] was 0.57 (inactive); in [15] it was 0.318 (inactive); in experiment [16] it was 0.525 (inactive); in experiment [17] it was -0.438; in [18], 1.45 (inactive); in experiment [19], 1.44 (inactive). The z-score in experiment [20] is 4.92.

With `O=C1N(Cc2ccccc2)c2ccccc2C[C@@]12N=C(c1ccc(OCCCO)cc1)O[C@H]2c1ccccc1`, the composite z-score in [1] is 0.378; in experiment [6] it was 0.798; in experiment [7] it was -0.0963; in experiment [8], -0.133; in experiment [9] it was 0.318; in [10] it was 1.34. In experiment [12], this compound gave a composite z-score of 0.383. Further, the z-score in [2] is -3.89 (inactive); in experiment [3], -0.34 (inactive); in experiment [4], 1.87 (inactive); in experiment [5], -0.483 (inactive); in [11], -1.12 (inactive); in [13] it was 10.8 (active). Moreover, the z-score in experiment [14] was 2.67 (inactive); in experiment [15] it was 3.39 (inactive); in experiment [16], 1.03 (inactive); in experiment [17] it was 0.075; in experiment [18] it was 1.92 (inactive); in experiment [19], 0.112 (inactive). The compound further yielded a z-score in experiment [20] of -1.67.

For `COCCOC(=O)N1C(=O)[C@@]2(c3cc(C#CCNC(N)=O)ccc31)[C@H](C(=O)Nc1nc3ccccc3s1)[C@H]1C(=O)O[C@H](c3ccccc3)[C@H](c3ccccc3)N1[C@@H]2c1ccc(O)cc1`, the composite z-score in experiment [1] is 0.0623; in experiment [6] it was 0.753; in experiment [7], 0.189; in experiment [8], -0.227; in experiment [9], -0.023; in experiment [10], 0.527. Besides, the composite z-score in experiment [12] was found to be 0.317. In addition, the z-score was 0.284 (inactive) in experiment [2]; 0.326 (inactive) in [3]; -0.168 (inactive) in experiment [4]; -0.227 (inactive) in [5]; -0.614 (inactive) in [11]; 1.1 (inactive) in [13]. Besides, the z-score in [14] is 0.476 (inactive); in experiment [15], -0.385 (inactive); in experiment [16], 1.05 (inactive); in [17] it was 0.637; in [18], 0.95 (inactive); in experiment [19], -1.12 (inactive). Besides, the z-score in [20] was found to be 0.142.
